hgDAF-12 ag – agonists of H. glycines DAF-12 nuclear receptor | hit rate 1.8% among 370,000 | AID 687014 | HEK293 GAL4-hgDAF12 UAS-luciferase reporter, agonist luminescence; normalized to butyrate control | activation, % at 6.8 µM;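 active = activation above a cutoff set at the mean of all screened compounds plus 3 SD, cut at about 10% in these data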;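 also: 0% = DMSO wells and 100% = sodium butyrate wells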
DAX1 inh – DAX1 (NR0B1) inhibition, primary screen; AID 652010; hit rate 1.1% among 370,000; HEK293T StAR-luciferase reporter, SF-1/DAX-1 repression relief; inhibition, % at 6.8 µM;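 active = inhibition above the mean over all tested compounds plus 3 SD, cut at about 3.6% in these data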;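 also: 0% = DAX-1 cells with DMSO and 100% = cells lacking DAX-1 with DMSO; higher inhibition means more luminescence from relief of DAX-1 repression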
SMARCA2 act – SMARCA2 function activation, primary screen; MG213 cells, MMTV-luciferase reporter, dexamethasone, overnight; activation, % at 9.1 µM; hit rate 1% among 370,000; AID 652017; in the data active = activation above about 7.8%;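 also: 0% = vehicle wells and 100% = reference activator wells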
ssDAF-12 act – activators of S. stercoralis DAF-12 nuclear receptor; hit rate 1% among 370,000; activation, % at 6.8 µM; HEK293 ssDAF-12/GRIP1 lit1-tk-luc reporter, luminescence; % of 3 µM dafachronic acid response; AID 652126;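 active = activation above the mean over all tested compounds plus 3 SD, cut at about 0.9% in these data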;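 also: 0% = DMSO-only wells and 100% = 3 µM delta7-dafachronic acid wells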
hcDAF12 agonist – activators of H. contortus DAF-12 nuclear receptor; HEK293 hcDAF-12 lit1-tk-luc reporter, luminescence; 0% DMSO, 100% Δ7-dafachronic acid; activation, % at 6.8 µM; hit rate 1.4% among 370,000; AID 652067;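 active = activation above the mean of all tested compounds plus 3 SD, cut at about 5.5% in these data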;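 also: 100% = response to 3 µM Δ7-dafachronic acid high control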
SMARCA2 act conf – confirmation of SMARCA2 (BRM) function activators; shares compounds with SMARCA2 act; MG213 cells, MMTV-luciferase with dexamethasone, luminescence, overnight; MG213 cells expressing E1A, Rb sequestered; DMSO wells 0%, reference activator 100%; activation, % at 9.1 µM; hit rate 30% among 3,500;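 active = activation above its plate's cutoff, the mean activation of tested wells plus 3 SD, cut at about 7.9% in these data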
GAL4-VP16 Luc – activates GAL4-VP16 luciferase, flagging SMARCA2 activator hits. HEK293 GAL4-VP16 pG5luc reporter, luciferase luminescence; scaled: DMSO wells 0%, SAHA wells 100%. shares compounds with SMARCA2 act. activation, % at 9.1 µM. hit rate 41% among 3,500;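 active = activation above the solvent-only control well mean plus 3 SD, averaged across control plates, cut at about 5.2% in these data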
Numbers without * were called inactive; . = no result shown. Only some compounds are listed: those with a hit (about 4.2% of all), similar ones and a draw of the others.

SMILES	hgDAF-12 ag	DAX1 inh	SMARCA2 act	ssDAF-12 act	hcDAF12 agonist	SMARCA2 act conf	GAL4-VP16 Luc
Cc1ccc(S(=O)(=O)NC(=O)NC(C)c2ccc(F)cc2)cc1 (stereo unspecified)	-1	0	8.0*	-1	2	0	1
CCc1csc(N2[C@H](CN(CCOC)S(=O)(=O)c3ccccc3[N+](=O)[O-])[C@H](c3ccccc3)[C@@H]2CO)n1	1	-1	-1	-1	-2	.	.
COCCN1Cc2cc(C(=O)OC)c3c(c2C1=O)c1ccccc1n3S(=O)(=O)c1ccc(C)cc1	0	0	-5	0	4	.	.
O=C(/C=C/c1ccc2c(c1)OCO2)Nc1nncs1	6	1	6	0	1	.	.
CCN(C1CCCCC1)S(=O)(=O)c1ccc(-n2cnnn2)c(C)c1	-1	0	9.3*	-1	-1	-4	2
CCCCC(=O)N(C)c1c(C)nc2ccc(C(=O)N3CCN(S(=O)(=O)CC)CC3)cn12	0	0	2	-1	-2	.	.
C=CCN1CCc2c(cc(O)c(O)c2Cl)C(c2ccccc2)C1 (stereo unspecified)	3	1	9.2*	-1	-1	5	1
Cn1c(N)c(C(=O)/C=C/c2ccccc2)c(=O)[nH]c1=O	9	1	12*	1.1*	3	8	9.4*
O=C(N/N=C\c1c(O)ccc2ccccc12)c1ccc(O)cc1	-9	-3	-1	0	-4	.	.
Cc1cc(C(=O)COC(=O)c2ccc([N+](=O)[O-])o2)c(C)n1CC1CCCO1 (stereo unspecified)	1	0	8.5*	-2	-1	1	1
Cn1c2ccccc2c(=O)c2ccc(C#CC3(N)CCCCC3)cc21	3	2	19*	0	4	44*	19*
O=C(Nc1ccc(C(O)(C(F)(F)F)C(F)(F)F)cc1)c1c(F)cccc1F	1	.	.	-1	1	.	.
O=C(CSc1nc2ccccc2o1)NCC(=O)c1ccccc1	-2	0	1	-1	0	.	.
CCC(=O)Nc1cc(Cl)ccc1C(=O)O	1	1	9.4*	-2	-1	-3	2
O=C(NCCN1CCOCC1)c1cc(-c2ccc(Br)cc2)on1	0	0	-2	-1	0	.	.
O=C(/C=C/c1ccc2c(c1)OCCO2)c1ccccc1	11*	1	17*	-1	4	10*	9.1*
COCCNC(=O)/C(C#N)=C/c1ccc2c(c1)OCO2	10	1	9.1*	-1	0	5	2
N/C(=N\OC(=O)c1ccc2c(c1)OCO2)c1ccc(Cl)cc1	6	0	8.9*	-1	-1	10*	6.8*
Cc1cccc(/C(N)=N/OC(=O)c2ccoc2C)c1	9	1	8.1*	0	5	13*	13*
O=C(c1noc2c1CCc1ccccc1-2)N1CCOCC1	5	0	9.3*	-1	1	9.6*	5
COc1cc(OC)c(C2=NOC(C(=O)N3CCN(C(=O)c4ccco4)CC3)C2)cc1Cl (stereo unspecified)	-1	0	-3	-2	-2	.	.
O=C(COc1ccccc1Cl)OCC(=O)N1CCN(S(=O)(=O)c2ccccc2)CC1	-2	0	11*	-1	-1	-2	0
O=C(Nc1ccc(Cl)cc1)N1CCc2ccccc2C1	9	2	3	0	4	.	.
Cc1ccc(-c2noc(-c3ccoc3C)n2)cc1	10	1	10*	0	5	8.2*	10*
COc1ccc(-c2cc(NC=O)c3ncc(-c4ccc(OC)c(OC)c4)n3c2)cc1OC	0	-2	13*	-1	-2	15*	8.6*
SMILES	hgDAF-12 ag	DAX1 inh	SMARCA2 act	ssDAF-12 act	hcDAF12 agonist	SMARCA2 act conf	GAL4-VP16 Luc
COc1cc(C2Oc3ccccc3C=C2[N+](=O)[O-])cc(OC)c1OC (stereo unspecified)	-7	-2	21*	-1	-3	-13	3
COc1ccc(OCCSc2nnnn2C2CCCCC2)cc1	2	0	2	-1	0	.	.
Cc1cc(NC(=O)c2cccs2)no1	4	1	4	-1	-2	.	.
COc1cccc(C(=O)NC2CC3CCCC(C2)N3CC(=O)Nc2ccccc2C(F)(F)F)c1 (stereo unspecified)	-6	-1	-7	-2	-6	.	.
CCOC(=O)c1sc(NC(=O)c2ccc(C)s2)cc1C	9	3	0	1	3	.	.
CCN(CC)CCn1nc(C)nc1-c1ccccc1O	0	0	-3	-1	-1	.	.
COc1ccc(CSc2nnc(SCC(=O)Nc3ccc(S(N)(=O)=O)cc3)s2)cc1	1	0	-5	-1	-3	.	.
COc1ccc(-c2nnc(SCC(=O)N/N=C(\C)c3ccc(-c4ccccc4)cc3)n2-c2ccc(C)cc2)cc1	1	0	-7	-1	3	.	.
CC(=O)c1c(O)cc(C(C)C)n(-c2ccccc2)c1=O	-1	0	20*	0	0	3	0
O=C(N/N=C/C(Br)=C\c1ccccc1)c1ccco1	9	0	9.4*	0	1	7	17*
c1ccc2c(c1)CCN(C1=Nc3cccc4cccc1c34)C2	6	1	12*	1	4	4	3
Cc1c(CN2CCN(c3ncc(Cc4ccccc4)cn3)CC2)c(=O)n(-c2ccccc2)n1C	-1	-2	-2	-1	-3	.	.
CC(=O)c1sc(NC(=O)C(C)(C)C)nc1C	4	0	1	-1	0	.	.
Cc1cc(N2CCN(C)CC2)nc2ccc(NC(=S)NCCCN3CCc4ccccc4C3)cc12	1	0	-1	-1	-2	.	.
CC(=O)c1ccc(N2CCN(C(=S)NCCCN(C)C)CC2)cc1	1	0	8.2*	-1	1	0	3
COC(=O)c1ccc(N=NN2CCCCC2)cc1	10	3	12*	1	2	4	11*
COc1ccc(/C=C/C(=O)c2c(C)nc3ccccn23)cc1	4	1	9.7*	0	1	6	10*
Cc1ccc(NC(=O)CNC(=O)c2cccc(C)c2)nc1	5	3	8.4*	-1	0	7	1
